# Measured values published in the supplement of paper PMC4466140.
# Columns and labels:
# Test in all cases: SPOT peptide array binding signal intensity (averaged, normalized) (arbitrary units (background-subtracted, floor 0; scale differs between SH3 domains)); higher = stronger binding of the SH3 domain to the peptide
# [1] = target: AgAbp1
# Method in brief: (§1)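 GST-SH3 fusions from four yeast species, purified on glutathione Sepharose, were incubated at 10 μg/ml overnight at 4°C on membranes of synthetic 15-mer peptides in which cysteines were replaced with serines. Binding signal is the normalized, background-subtracted spot intensity averaged over replicates, in domain-specific arbitrary units.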
# [2] = target: AgBbc1
# Method in brief: as §1
# [3] = target: AgBem1-D1
# Method in brief: as §1
# [4] = target: AgBzz1-D1
# Method in brief: as §1
# [5] = target: AgBzz1-D2
# Method in brief: as §1
# [6] = target: AgCyk3
# Method in brief: as §1
# [7] = target: AgFus1
# Method in brief: as §1
# [8] = target: AgHof1
# Method in brief: as §1
# [9] = target: AgHse1
# Method in brief: as §1
# [10] = target: AgLsb1
# Method in brief: as §1
# [11] = target: AgLsb4
# Method in brief: as §1
# [12] = target: AgMyo5
# Method in brief: as §1
# [13] = target: AgNbp2
# Method in brief: as §1
# [14] = target: AgRvs167
# Method in brief: as §1
# [15] = target: AgSho1
# Method in brief: as §1
# [16] = target: AgSla1-D1-D2
# Method in brief: as §1
# [17] = target: AgSla1-D3
# Method in brief: as §1
# [18] = target: CaAbp1-D1
# Method in brief: as §1
# [19] = target: CaAbp1-D2
# Method in brief: as §1
# [20] = target: CaBbc1
# Method in brief: as §1
# [21] = target: CaBem1-D1
# Method in brief: as §1
# [22] = target: CaBzz1-D1
# Method in brief: as §1
# [23] = target: CaBzz1-D2
# Method in brief: as §1
# [24] = target: CaCyk3
# Method in brief: as §1
# [25] = target: CaFus1
# Method in brief: as §1
# [26] = target: CaHof1
# Method in brief: as §1
# [27] = target: CaHse1
# Method in brief: as §1
# [28] = target: CaLsb1
# Method in brief: as §1
# [29] = target: CaLsb4
# Method in brief: as §1
# [30] = target: CaMyo5
# Method in brief: as §1
# [31] = target: CaNbp2
# Method in brief: as §1
# [32] = target: CaRvs167
# Method in brief: as §1
# [33] = target: CaRvs167-3
# Method in brief: as §1
# [34] = target: CaSho1
# Method in brief: as §1
# [35] = target: CaSla1-D1-D2
# Method in brief: as §1
# [36] = target: CaSla1-D3
# Method in brief: as §1
# [37] = target: ScAbp1
# Method in brief: as §1
# [38] = target: ScBbc1
# Method in brief: as §1
# [39] = target: ScBem1-D1
# Method in brief: as §1
# [40] = target: ScBzz1-D1
# Method in brief: as §1
# [41] = target: ScBzz1-D2
# Method in brief: as §1
# [42] = target: ScCyk3
# Method in brief: as §1
# [43] = target: ScFus1
# Method in brief: as §1
# [44] = target: ScHof1
# Method in brief: as §1
# [45] = target: ScHse1
# Method in brief: as §1
# [46] = target: ScLsb1
# Method in brief: as §1
# [47] = target: ScLsb2
# Method in brief: as §1
# [48] = target: ScLsb3
# Method in brief: as §1
# [49] = target: ScLsb4
# Method in brief: as §1
# [50] = target: ScMyo3
# Method in brief: as §1
# [51] = target: ScMyo5
# Method in brief: as §1
# [52] = target: ScNbp2
# Method in brief: as §1
# [53] = target: ScPex13
# Method in brief: as §1
# [54] = target: ScRvs167
# Method in brief: as §1
# [55] = target: ScSho1
# Method in brief: as §1
# [56] = target: ScSla1-D1-D2
# Method in brief: as §1
# [57] = target: ScSla1-D3
# Method in brief: as §1
# [58] = target: SpAbp1-D1
# Method in brief: as §1
# [59] = target: SpBbc1
# Method in brief: as §1
# [60] = target: SpBzz1-D1
# Method in brief: as §1
# [61] = target: SpBzz1-D2
# Method in brief: as §1
# [62] = target: SpCyk3
# Method in brief: as §1
# [63] = target: SpHof1
# Method in brief: as §1
# [64] = target: SpHof1-2
# Method in brief: as §1
# [65] = target: SpHof1-3
# Method in brief: as §1
# [66] = target: SpHse1
# Method in brief: as §1
# [67] = target: SpLsb1
# Method in brief: as §1
# [68] = target: SpLsb4
# Method in brief: as §1
# [69] = target: SpMyo1
# Method in brief: as §1
# [70] = target: SpNbp2
# Method in brief: as §1
# [71] = target: SpPex13
# Method in brief: as §1
# [72] = target: SpRvs167
# Method in brief: as §1
# [73] = target: SpSla1-D1-D2
# Method in brief: as §1
# [74] = target: SpSla1-D3
# Method in brief: as §1
binder,measurement,setting,value
FPPKRKPLLRPQRSD,SPOT peptide array binding signal intensity,[1],766
same,SPOT peptide array binding signal intensity,[2],332
same,SPOT peptide array binding signal intensity,[3],170
same,SPOT peptide array binding signal intensity,[4],59
same,SPOT peptide array binding signal intensity,[5],81
same,SPOT peptide array binding signal intensity,[6],3.5
same,SPOT peptide array binding signal intensity,[7],303
same,SPOT peptide array binding signal intensity,[8],156
same,SPOT peptide array binding signal intensity,[9],294
same,SPOT peptide array binding signal intensity,[10],26.5
same,SPOT peptide array binding signal intensity,[11],33.5
same,SPOT peptide array binding signal intensity,[12],≤ 0
same,SPOT peptide array binding signal intensity,[13],590
same,SPOT peptide array binding signal intensity,[14],9
same,SPOT peptide array binding signal intensity,[15],45
same,SPOT peptide array binding signal intensity,[16],230
same,SPOT peptide array binding signal intensity,[17],5
same,SPOT peptide array binding signal intensity,[18],1450
same,SPOT peptide array binding signal intensity,[19],2460
same,SPOT peptide array binding signal intensity,[20],793
same,SPOT peptide array binding signal intensity,[21],934
same,SPOT peptide array binding signal intensity,[22],257
same,SPOT peptide array binding signal intensity,[23],135
same,SPOT peptide array binding signal intensity,[24],292
same,SPOT peptide array binding signal intensity,[25],589
same,SPOT peptide array binding signal intensity,[26],1.25
same,SPOT peptide array binding signal intensity,[27],57.2
same,SPOT peptide array binding signal intensity,[28],≤ 0
same,SPOT peptide array binding signal intensity,[29],1020
same,SPOT peptide array binding signal intensity,[30],12
QPWTDQFEKLEKEVS,SPOT peptide array binding signal intensity,[1],≤ 0
same,SPOT peptide array binding signal intensity,[2],≤ 0
same,SPOT peptide array binding signal intensity,[3],15
same,SPOT peptide array binding signal intensity,[4],≤ 0
same,SPOT peptide array binding signal intensity,[5],22
same,SPOT peptide array binding signal intensity,[6],1.5
same,SPOT peptide array binding signal intensity,[7],≤ 0
same,SPOT peptide array binding signal intensity,[8],≤ 0
same,SPOT peptide array binding signal intensity,[9],26
same,SPOT peptide array binding signal intensity,[10],≤ 0
same,SPOT peptide array binding signal intensity,[11],≤ 0
same,SPOT peptide array binding signal intensity,[12],1.5
same,SPOT peptide array binding signal intensity,[13],≤ 0
same,SPOT peptide array binding signal intensity,[14],0.167
same,SPOT peptide array binding signal intensity,[15],≤ 0
same,SPOT peptide array binding signal intensity,[16],≤ 0
same,SPOT peptide array binding signal intensity,[17],≤ 0
same,SPOT peptide array binding signal intensity,[18],≤ 0
same,SPOT peptide array binding signal intensity,[19],≤ 0
same,SPOT peptide array binding signal intensity,[20],3.5
same,SPOT peptide array binding signal intensity,[21],≤ 0
same,SPOT peptide array binding signal intensity,[22],≤ 0
same,SPOT peptide array binding signal intensity,[23],≤ 0
same,SPOT peptide array binding signal intensity,[24],≤ 0
same,SPOT peptide array binding signal intensity,[25],≤ 0
same,SPOT peptide array binding signal intensity,[26],0.5
same,SPOT peptide array binding signal intensity,[27],≤ 0
same,SPOT peptide array binding signal intensity,[28],0.5
same,SPOT peptide array binding signal intensity,[29],≤ 0
same,SPOT peptide array binding signal intensity,[30],≤ 0
same,SPOT peptide array binding signal intensity,[31],23
same,SPOT peptide array binding signal intensity,[32],1.33
same,SPOT peptide array binding signal intensity,[33],0.5
same,SPOT peptide array binding signal intensity,[34],≤ 0
same,SPOT peptide array binding signal intensity,[35],≤ 0
same,SPOT peptide array binding signal intensity,[36],≤ 0
same,SPOT peptide array binding signal intensity,[37],1
same,SPOT peptide array binding signal intensity,[38],4.75
same,SPOT peptide array binding signal intensity,[39],≤ 0
same,SPOT peptide array binding signal intensity,[40],21
same,SPOT peptide array binding signal intensity,[41],11
same,SPOT peptide array binding signal intensity,[42],≤ 0
same,SPOT peptide array binding signal intensity,[43],≤ 0
same,SPOT peptide array binding signal intensity,[44],≤ 0
same,SPOT peptide array binding signal intensity,[45],67
same,SPOT peptide array binding signal intensity,[46],≤ 0
same,SPOT peptide array binding signal intensity,[47],≤ 0
same,SPOT peptide array binding signal intensity,[48],≤ 0
same,SPOT peptide array binding signal intensity,[49],3
same,SPOT peptide array binding signal intensity,[50],0.5
same,SPOT peptide array binding signal intensity,[51],0.75
same,SPOT peptide array binding signal intensity,[52],≤ 0
same,SPOT peptide array binding signal intensity,[53],181
same,SPOT peptide array binding signal intensity,[54],1
same,SPOT peptide array binding signal intensity,[55],≤ 0
same,SPOT peptide array binding signal intensity,[56],≤ 0
same,SPOT peptide array binding signal intensity,[57],16.2
same,SPOT peptide array binding signal intensity,[58],≤ 0
same,SPOT peptide array binding signal intensity,[59],1.5
same,SPOT peptide array binding signal intensity,[60],≤ 0
same,SPOT peptide array binding signal intensity,[61],≤ 0
same,SPOT peptide array binding signal intensity,[62],≤ 0
same,SPOT peptide array binding signal intensity,[63],≤ 0
same,SPOT peptide array binding signal intensity,[64],≤ 0
same,SPOT peptide array binding signal intensity,[65],≤ 0
same,SPOT peptide array binding signal intensity,[66],15.5
same,SPOT peptide array binding signal intensity,[67],≤ 0
same,SPOT peptide array binding signal intensity,[68],≤ 0
same,SPOT peptide array binding signal intensity,[69],≤ 0
same,SPOT peptide array binding signal intensity,[70],≤ 0
same,SPOT peptide array binding signal intensity,[71],≤ 0
same,SPOT peptide array binding signal intensity,[72],≤ 0
same,SPOT peptide array binding signal intensity,[73],3
same,SPOT peptide array binding signal intensity,[74],≤ 0
